We go through seven molecules from PMC5540273 (PLoS ONE, 2017).

One test concerns T1, MEK2.
T1 construct: gene MAP2K2
Particulars: concentration: 1 μM, replicates: in singlicate; n = 1.

Another test concerns T2, MEK3.
T2 construct: gene MAP2K3
Particulars: concentration: 1 μM, replicates: in singlicate; n = 1.

Another test has as its system T3, MEK4.
T3 construct: gene MAP2K4
The conditions noted are these: n = 1.

The next test deals with T4, MEK5.
T4 construct: gene MAP2K5
Particulars: n = 1.

Another test deals with T5, MEK6.
T5 construct: gene MAP2K6
Particulars: concentration: 1 μM, replicates: in singlicate; n = 1.

In the next test the test system is MELK. The conditions noted are these: n = 1.
The subject of the next test is MERTK. The conditions noted are these: n = 1.
A further test has as its system MET. Particulars: concentration: 1 μM, replicates: in singlicate; n = 1.
The subject of the next test is T6, MINK.
T6 construct: gene MINK1
Particulars: concentration: 1 μM, replicates: in singlicate; n = 1.

A further test has as its system MKK7. Particulars: concentration: 1 μM, replicates: in singlicate; n = 1.
A further test has as its system MKNK1. The conditions noted are these: concentration: 1 μM, replicates: in singlicate; n = 1.
For a further test, the system named is MKNK2. Particulars: n = 1.
Another test deals with T7, MLCK.
T7 construct: gene MYLK3
The conditions noted are these: n = 1.

For a further test, the system named is T8, MLK1.
T8 construct: gene MAP3K9
The conditions noted are these: concentration: 1 μM, replicates: in singlicate; n = 1.

The test system of another test is MLK2. The conditions noted are these: concentration: 1 μM, replicates: in singlicate; n = 1.
The next test deals with MLK3. The conditions noted are these: n = 1.
The next test concerns MRCKA. Particulars: n = 1.
In another test the test system is T9, MRCKB.
T9 construct: gene CDC42BPB
The conditions noted are these: n = 1.

Another test has as its system MST1R. Particulars: n = 1.
The test system of the next test is T10, MST1.
T10 construct: gene STK4
Particulars: n = 1.

Where [1] appears, read: concentration: 1 μM, replicates: in singlicate.
[2] abbreviates: concentration: 1 μM,replicates: in singlicate, 1 µM.

Each structure is given as a SMILES string. Where “and” joins values, the source holds several entries; their conditions need not be identical. Identical values can stand only once. Like-named read-outs stand apart in the source and are kept apart here.
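Also: KINOMEscan kinase panel screen.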

In the case of `CC(C)(C)c1ccc(C(=O)Nc2cn3cc(Cl)ccc3n2)cc1`, the “%Inh” value with MEK2 was 24%; in the test on MEK3 it was 0%; with MEK4 (setting [1]) it was 33%; with MEK5 (setting [1]) it was 38%; in the test with MEK6, 0%; in the test with MELK (setting [1]), 1%. For the same molecule, the “%Inh” value in the test with MERTK (setting [1]) was 0%; with MET it was 0%; in the test with MINK, 9%; with MKK7 it was 0%; in the test on MKNK1, 0%; in the test on MKNK2 (setting [1]), 0%. The “%Inh” value with MLCK (setting [1]) came out at 54%; with MLK1, 0%; in the test on MLK2 it was 8%; with MLK3 (setting [1]), 0%; in the test on MRCKA (setting [1]), 0%; in the test with MRCKB (setting [1]), 0%. For the same molecule, the “%Inh” value came to 5% in the test on MST1R (setting [1]) and 0% in the test with MST1 (setting [1]).

Consider `CSc1nn2c(=O)cc(N3CCOCC3)nc2n1Cc1cccc(C(F)(F)F)c1C` [GSK2363608], for which the “%Inh” value was 0% with MEK2; 0% in the test with MEK3; 17% and 30% with MEK4 (setting [2]); 12% and 0% in the test on MEK5 (setting [2]); 0% with MEK6; 6% and 0% in the test on MELK (setting [2]). Moreover, the “%Inh” value with MERTK (setting [2]) is 0% and 18%; in the test with MET, 0%; with MINK, 0%; with MKK7 it was 0%; with MKNK1, 0%; in the test with MKNK2 (setting [2]), 11% and 6%. Also, the “%Inh” value in the test with MLCK (setting [2]) is 0% and 11%; in the test with MLK1 it was 0%; in the test on MLK2, 0%; with MLK3 (setting [2]) it was 17% and 0%; in the test on MRCKA (setting [2]), 23% and 17%; with MRCKB (setting [2]), 0% and 5%. The “%Inh” value was 35% and 48% in the test on MST1R (setting [2]); 11% and 0% with MST1 (setting [2]).

Turning to `CN1C(=O)C(Nc2ccc(Cl)c(C(=O)O)c2)=C(c2ccc(Cl)cc2)C1=O` [SB-404290], the “%Inh” value amounted to 21% with MEK2; 3% with MEK3; 26% with MEK4 (setting [1]); 0% with MEK5 (setting [1]); 0% with MEK6; 4% in the test on MELK (setting [1]). Besides, the “%Inh” value was determined as 11% in the test on MERTK (setting [1]); 0% in the test with MET; 10% in the test with MINK; 0% in the test with MKK7; 0% in the test with MKNK1; 10% in the test with MKNK2 (setting [1]). Also, the “%Inh” value in the test on MLCK (setting [1]) is 0%; with MLK1, 0%; with MLK2 it was 0%; with MLK3 (setting [1]), 4%; with MRCKA (setting [1]) it was 13%; in the test with MRCKB (setting [1]) it was 0%. Also, the entries for the “%Inh” value in the test on MST1R (setting [1]) and with MST1 (setting [1]) were 19% and 12%, respectively.

As to `COC(=O)c1c(-c2ccccc2)c2cc(OC)ccc2c(=O)n1Cc1ccccc1`, the “%Inh” value in the test on MEK2 came out at 0%; in the test on MEK3, 0%; in the test with MEK4 (setting [1]), 18%; in the test on MEK5 (setting [1]) it was 10%; in the test on MEK6, 21%; in the test on MELK (setting [1]) it was 0%. The “%Inh” value with MERTK (setting [1]) is recorded as 3%; in the test with MET, 0%; in the test on MINK, 0%; in the test on MKK7 it was 7%; in the test with MKNK1 it was 5%; with MKNK2 (setting [1]) it was 0%. For the same molecule, the “%Inh” value was determined as 3% in the test with MLCK (setting [1]); 0% with MLK1; 9% with MLK2; 0% in the test with MLK3 (setting [1]); 0% in the test on MRCKA (setting [1]); 0% in the test with MRCKB (setting [1]). Moreover, the “%Inh” value was 38% in the test on MST1R (setting [1]) and 15% in the test with MST1 (setting [1]).

In the case of `Cc1ccc(-c2cc(-c3c[nH]nc3-c3ccccn3)ccn2)cc1` [GW684088], the “%Inh” value in the test with MEK2 came out at 0%; in the test with MEK3 it was 0%; in the test with MEK4 (setting [1]), 9%; in the test on MEK5 (setting [1]), 17%; in the test on MEK6, 19%; in the test on MELK (setting [1]), 25%. In addition, the “%Inh” value in the test on MERTK (setting [1]) was 13%; in the test with MET, 0%; with MINK, 87%; with MKK7 it was 14%; with MKNK1, 0%; in the test on MKNK2 (setting [1]) it was 1%. In addition, the “%Inh” value is reported as 0% in the test with MLCK (setting [1]); 0% in the test on MLK1; 0% in the test with MLK2; 15% in the test on MLK3 (setting [1]); 2% with MRCKA (setting [1]); 0% in the test with MRCKB (setting [1]). For the same molecule, the “%Inh” value in the test on MST1R (setting [1]) amounted to 13%; in the test with MST1 (setting [1]), 0%.

Consider `Cc1ccc(NC(=O)Nc2cc(C(C)(C)C)nn2-c2ccccc2)cc1` [GSK1014915], for which the “%Inh” value in the test with MEK2 worked out at 0%; with MEK3, 0%; in the test with MEK4 (setting [1]) it was 12%; with MEK5 (setting [1]) it was 2%; in the test with MEK6 it was 0%; in the test with MELK (setting [1]) it was 26%. Moreover, the “%Inh” value in the test on MERTK (setting [1]) is given as 15%; with MET it was 0%; in the test with MINK, 0%; in the test on MKK7, 0%; with MKNK1, 28%; in the test on MKNK2 (setting [1]) it was 91.9%. Moreover, the “%Inh” value in the test with MLCK (setting [1]) is given as 2%; with MLK1 it was 0%; in the test on MLK2, 0%; with MLK3 (setting [1]), 12%; with MRCKA (setting [1]), 23%; in the test on MRCKB (setting [1]), 8%. For the same molecule, the “%Inh” value in the test on MST1R (setting [1]) is reported as 41%; in the test on MST1 (setting [1]), 52%.

In the case of `CC(=O)Nc1nc2cnc(Nc3cc(NC(=O)c4cccc(CCC#N)c4)ccc3C)nc2s1`, the “%Inh” value in the test on MEK2 worked out at 0%; in the test with MEK3 it was 3%; in the test on MEK4 (setting [1]), 25%; with MEK5 (setting [1]) it was 2%; in the test with MEK6 it was 12%; in the test on MELK (setting [1]) it was 0%. The “%Inh” value in the test with MERTK (setting [1]) is listed as 12%; in the test with MET, 7%; in the test with MINK, 4%; in the test with MKK7, 0%; in the test with MKNK1, 3%; in the test with MKNK2 (setting [1]), 0%. Also, the “%Inh” value came out at 0% with MLCK (setting [1]); 2% in the test on MLK1; 15% in the test on MLK2; 13% in the test with MLK3 (setting [1]); 0% in the test with MRCKA (setting [1]); 0% with MRCKB (setting [1]). Moreover, the figures for the “%Inh” value with MST1R (setting [1]) and in the test on MST1 (setting [1]) were 21% and 5%, respectively.
